# From PubChem BioAssay (NCI)
# About 83,000 compounds went through this panel and 20% of them were active in at least one assay; those are over-represented in the sample as a whole.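 Cells were grown in 96-well plates and exposed to the test compound at a single concentration for 48 hours; results are reported as percent growth, with values below 10 considered active.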 Values without a mark were called inactive.
# System: NCI/ADR-RES ovarian
# Assay: NCI-60 one-dose screen, 48 h (100 = growth as untreated, 0 = no growth, -100 = all killed)
# Details: 1 µM
row,SMILES,growth
1,CC/C(=C(\c1ccc(O)cc1)c1ccc(OCCN(C)C(=O)COCCNC(=O)Cc2ccc3c(c2)CN([C@@H]2CCC(=O)NC2=O)C3=O)cc1)c1ccccc1,105%
2,CC/C(=C(\c1ccc(O)cc1)c1ccc(OCCN(C)C(=O)CCOCCNC(=O)c2ccc3c(c2)CN([C@@H]2CCC(=O)NC2=O)C3=O)cc1)c1ccccc1,106%
3,CC/C(=C(/c1ccc(O)cc1)c1ccc(OCCN(C)C(=O)CCOCCNC(=O)Cc2ccc3c(c2)CN([C@@H]2CCC(=O)NC2=O)C3=O)cc1)c1ccccc1,109%
4,CC/C(=C(/c1ccc(O)cc1)c1ccc(OCCN(C)C(=O)COCCOCCNC(=O)c2ccc3c(c2)CN([C@@H]2CCC(=O)NC2=O)C3=O)cc1)c1ccccc1,106%
5,CC/C(=C(\c1ccc(O)cc1)c1ccc(OCCNC)cc1)c1ccccc1,103%
6,CC/C(=C(/c1ccc(O)cc1)c1ccc(OCCN(C)C(=O)COCCOCCNC(=O)Cc2ccc3c(c2)CN([C@@H]2CCC(=O)NC2=O)C3=O)cc1)c1ccccc1,103%

# Same assay, conditions: 10 µM
row,SMILES,growth
1,CC/C(=C(\c1ccc(O)cc1)c1ccc(OCCN(C)C(=O)COCCNC(=O)Cc2ccc3c(c2)CN([C@@H]2CCC(=O)NC2=O)C3=O)cc1)c1ccccc1,98.7%
2,CC/C(=C(\c1ccc(O)cc1)c1ccc(OCCN(C)C(=O)CCOCCNC(=O)c2ccc3c(c2)CN([C@@H]2CCC(=O)NC2=O)C3=O)cc1)c1ccccc1,102%
3,CC/C(=C(/c1ccc(O)cc1)c1ccc(OCCN(C)C(=O)CCOCCNC(=O)Cc2ccc3c(c2)CN([C@@H]2CCC(=O)NC2=O)C3=O)cc1)c1ccccc1,99.6%
4,CC/C(=C(/c1ccc(O)cc1)c1ccc(OCCN(C)C(=O)COCCOCCNC(=O)c2ccc3c(c2)CN([C@@H]2CCC(=O)NC2=O)C3=O)cc1)c1ccccc1,102%
5,CC/C(=C(\c1ccc(O)cc1)c1ccc(OCCNC)cc1)c1ccccc1,91.1%
6,CC/C(=C(/c1ccc(O)cc1)c1ccc(OCCN(C)C(=O)COCCOCCNC(=O)Cc2ccc3c(c2)CN([C@@H]2CCC(=O)NC2=O)C3=O)cc1)c1ccccc1,107%
